# This is part of a sample that, as a whole, favours compounds with a hit. Of some 79,000 tested, about 15% had one in any assay. Values without a mark were called inactive. Calls of active or inactive are those of the source. Rule as the data show it: active = growth inhibition above about 70%; inactive = the rest.
# How the values were obtained:
# [1] = NCI Yeast Anticancer Drug Screen. Data for the rad50 strain (AID 155);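 also: 0% = growth of vehicle-only cultures of the same strain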; conditions: S. cerevisiae rad50 strain growth inhibition, hits give high values
# Procedure, shortened: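 Vehicle-treated cultures provide the reference for the growth inhibition reported for compound-exposed, repair-deficient yeast.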
# [2] = NCI Yeast Anticancer Drug Screen. Data for the mec2-1 strain (AID 157); conditions: S. cerevisiae mec2-1 strain, hits give high values
# Procedure, shortened: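 Strain: mec2-1 (DNA repair/cell cycle alteration). Compound exposure, then growth measured; inhibition expressed relative to vehicle.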
# [3] = NCI Yeast Anticancer Drug Screen. Data for the sgs1 mgt1 strain (AID 161);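 also: 0% = growth of cultures given vehicle only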; conditions: S. cerevisiae sgs1 mgt1 strain, hits give high values
# Procedure, shortened: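 Read-out: growth inhibition vs vehicle controls. Cells: mutant yeast strain deficient in DNA damage repair.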
# [4] = NCI Yeast Anticancer Drug Screen. Data for the cln2 rad14 strain (AID 165);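 also: 0% = growth equal to vehicle treated cultures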; conditions: S. cerevisiae cln2 rad14 strain, hits give high values
# Procedure, shortened: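 Compounds are applied to the cln2 rad14 yeast strain, and growth is then compared with that of vehicle-treated cultures to give inhibition.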
# [5] = NCI Yeast Anticancer Drug Screen. Data for the bub3 strain (AID 167); conditions: S. cerevisiae bub3 mutant strain, hits give high values
# Procedure, shortened: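 Mutant yeast screening strain plus compound; vehicle-treated cultures serve as the 0% inhibition reference.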
# [6] = NCI Yeast Anticancer Drug Screen. Data for the mlh1 rad18 strain (AID 175); conditions: S. cerevisiae mlh1 rad18 strain growth inhibition, hits give high values
# Procedure, shortened: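 Read-out is yeast growth inhibition, calculated against vehicle-only controls. The compound was applied to a strain engineered with DNA damage repair alterations.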
# [7] = at 5.0 µM (retest, dose inferred, filed as 0.5)
# [8] = at 50.0 µM (retest, dose inferred, filed as 5.0)
SMILES,"growth inhibition [1, 7]","growth inhibition [1, 8]",growth inhibition ([1]; at 50.0 µM),"growth inhibition [2, 7]","growth inhibition [2, 8]",growth inhibition ([2]; at 50.0 µM),"growth inhibition [3, 7]","growth inhibition [3, 8]",growth inhibition ([3]; at 50.0 µM),"growth inhibition [4, 7]","growth inhibition [4, 8]",growth inhibition ([4]; at 50.0 µM),"growth inhibition [5, 7]","growth inhibition [5, 8]",growth inhibition ([5]; at 50.0 µM),"growth inhibition [6, 7]","growth inhibition [6, 8]",growth inhibition ([6]; at 50.0 µM)
O/N=C1/C(=C/c2ccc(Cl)c(Cl)c2)CCCC1C(NO)c1ccc(Cl)c(Cl)c1 (stereo not given),17%,96% (active),64%,-1%,98% (active),1.9%,2%,96% (active),25.2%,-6%,97% (active),-14.8%,-1%,96% (active),21.6%,1%,97% (active),79% (active)
Cc1cc(Cl)c2c(c1)C(=O)/C(=C/c1ccc(Cl)cc1)O2,5%,99% (active),88.3% (active),18%,99% (active),90% (active),-17%,99% (active),84.1% (active),26%,99% (active),89.2% (active),-22%,98% (active),88.7% (active),13%,99% (active),85.3% (active)
Clc1cc(Cl)c(OCCOCCI)c(Cl)c1,0%,13%,28.1%,2%,12%,9.15%,1%,11%,16.1%,1%,-25%,14.4%,10%,42%,48%,-3%,5%,34%
CCC1([N+](=O)[O-])COC(c2ccc3c(c2)OCO3)OC1 (stereo not given),-9%,-11%,-1.7%,-14%,-1%,-3.15%,-1%,-47%,11.7%,10%,21%,-1.9%,14%,-23%,3.35%,-18%,-6%,4.45%
CC(C)OP(=O)(OC(C)C)/C(I)=N/Nc1ccc([N+](=O)[O-])cc1,-7%,-1%,68.7%,-6%,8%,13.9%,6%,37%,38.4%,-14%,14%,13.1%,1%,-1%,61.7%,9%,4%,70%
COC(=O)/C=C(\C)Nc1ccc(Cc2ccc(Cl)cc2)cc1,7%,98% (active),98.3% (active),-3%,99% (active),97.8% (active),7%,99% (active),97.2% (active),1%,99% (active),97.5% (active),-3%,98% (active),97.5% (active),9%,99% (active),98.2% (active)
COc1ccc2c(c1)C(=O)/C(=C/c1ccc([N+](=O)[O-])o1)CO2,15%,99% (active),97.2% (active),10%,100% (active),38.2%,33%,100% (active),98.1% (active),15%,99% (active),57.1%,15%,99% (active),89.8% (active),78% (active),99% (active),98.2% (active)
Oc1c(Cl)cc(Cl)cc1/C=C1\C=Nc2ccccc21,1%,-5%,2.75%,-11%,5%,14.9%,-7%,5%,-14.2%,13%,20%,13.6%,3%,23%,5.2%,-3%,-3%,4.95%
Oc1cc(Cl)cc2c1-c1ccc(Cl)cc1C2O (stereo not given),9%,97% (active),95.2% (active),6%,98% (active),91.2% (active),-4%,97% (active),96.3% (active),28%,97% (active),81.8% (active),31%,97% (active),93.8% (active),20%,98% (active),95.5% (active)
CC(NNC(=S)N1CCCC1)c1cc2ccccc2cn1 (stereo not given),30%,99% (active),89.2% (active),38%,99% (active),90.8% (active),62%,98% (active),90.8% (active),66%,96% (active),90.3% (active),64%,98% (active),88.2% (active),34%,98% (active),92.2% (active)

# From PubChem BioAssay (NCI)
